Each structure is given as a SMILES string. Inconclusive results are not listed. Active and inactive are the calls of the source. Unless noted, the call rests on the fitted dose curve; in most records, active means well fitted curve in the direction sought with a large enough effect in the repeat runs; inconclusive means weak or mixed curves; inactive means no such curve, though single readings can be large; an effect the other way counts as inactive or inconclusive.

Experiment [1] in a line: qHTS assay for small molecule agonists of the p53 signaling pathway (AID 651631; calls by dose curve; further: nearly all actives have a fitted effect of over 15% in size; further: potency means the concentration at half of the fitted maximal effect). In short, it runs like this: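 HCT-116 p53RE-bla reporter line, 16 h compound treatment at 37 °C, then fluorescence after 2 h with B/G FRET substrate.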
(In general: In qHTS, concentration-response curves come from the screen itself.)

Experiment [2] in a line: qHTS assay for small molecules that induce genotoxicity in human embryonic kidney cells expressing luciferase-tagged ATAD5 (AID 651632). Further: nearly all actives have a fitted effect of over 15% in size. In short, it runs like this: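 Reporter cells (HEK293T) express luciferase-tagged ATAD5, a protein that accumulates after DNA damage. Treat 16 hr at 37C/5% CO2, add Amplite, wait 30 min at RT, and read luminescence.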
A short description of experiment [3]: qHTS assay for small molecules that induce genotoxicity in human embryonic kidney cells expressing luciferase-tagged ATAD5 - cell viability (AID 651634; calls by dose curve; further: nearly all actives have a fitted effect of over 25% in size; further: potency means the concentration at half of the fitted maximal effect). In short, it runs like this: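 Seeding of 2,000 HEK293T ATAD5-luciferase cells per well preceded pin-tool compound transfer. Plates sat 15.5 hr at 37C under 5% CO2, then fluorescence was read after 30 min with CellTiter-Fluor.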

The nature of experiment [4]: qHTS assay for small molecule disruptors of the mitochondrial membrane potential (AID 720635). Further: potency means the concentration at half of the fitted maximal effect. In short, it runs like this:
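Mitochondrial membrane potential tracked with Mito-MPS dye, red aggregates (ex 540/em 590 nm) against green monomers (ex 490/em 535 nm). Compound treatment 1 hr at 37C, dye 30 min in HepG2.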

Experiment [5] is described as follows: qHTS assay to test for compound auto fluorescence at 590 nm (red) in HepG2 cells (AID 720674). In short, it runs like this:
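1 hr compound incubation on HepG2 cells, 37 C, 5% CO2; plate read ex 540 nm / em 590 nm; intensities reported as Rose Bengal sodium equivalents.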

A short description of experiment [6]: qHTS assay to test for compound auto fluorescence at 535 nm (green) in HepG2 cells (AID 720675).
Experiment [7] in a line: qHTS assay to test for compound auto fluorescence at 590 nm (red) in HEK293 cells (AID 720679). In short, it runs like this:
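Each well held 2,000 HEK293 cells in medium containing 10% dialyzed FBS. Following 4-5 hr attachment at 37C, 23 nL test compound or DMSO was added; plates sat overnight, and red fluorescence (540/590nm) was recorded.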

The nature of experiment [8]: qHTS assay for small molecule agonists of the p53 signaling pathway - cell viability (AID 651633; calls by dose curve;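 further: p53RE-bla HCT reporter cells with a stable beta-lactamase p53 reporter; series mostly up to about 83 µM; nearly all actives have a fitted effect of over 30% in size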). In short, it runs like this:
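Viability counter-read: CellTiter-Glo luminescence (30 min, room temperature) in the same p53RE-bla plates. These plates had been exposed to compounds for 16 h at 37 C.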

A short description of experiment [9]: qHTS assay for small molecule disruptors of the mitochondrial membrane potential - cell viability (AID 720634; calls by dose curve;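 further: human HepG2 liver cancer cells; series mostly up to about 83 µM; nearly all actives have a fitted effect of over 20% in size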). In short, it runs like this:
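Measuring cytotoxicity alongside mitochondrial potential, the screen quantified ATP by luminescence in HepG2 cells after 1 hr compound incubation and a 30 min room-temperature CellTiter-Glo step.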

Experiment [10] in a line: qHTS assay to test for compound auto fluorescence at 460 nm (blue) in HEK293 cells (AID 720678). In short, it runs like this:
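Cells were seeded and left to adhere for 4-5 hr at 37C. Compounds were then pin-transferred. After an overnight incubation at 37C under 5% CO2, intrinsic fluorescence at 405/460 nm was measured and referenced to triamterene.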

With `CC(C)=CCC/C(C)=C/CC/C(C)=C/CC/C=C(\C)CC/C=C(\C)CCC=C(C)C`, the Potency result in experiment [1], in experiment [2], in experiment [3], in [4] and in experiment [6] was “inactive” each time. In addition, the compound was called inactive in [5] and in [7].

With `CC(C)(C)C(=O)OCC(=O)[C@H]1CC[C@H]2[C@@H]3CCC4=CC(=O)CC[C@]4(C)[C@H]3CC[C@]12C`, the Potency entry in experiment [1], in [2], in experiment [8], in experiment [3], in [4] and in experiment [6] was “inactive” each time. Also, the result in experiment [5] and in experiment [7] was inactive.

With `CC(C)(COP(=O)(O)OP(=O)(O)OC[C@H]1O[C@@H](n2cnc3c(N)ncnc32)[C@H](O)[C@@H]1OP(=O)(O)O)C(O)C(=O)NCCC(=O)NCCS` (some centres not stated), the Potency entry in experiment [1], in experiment [2], in [3], in experiment [9], in experiment [4] and in experiment [6] was “inactive” in each case. Besides, the Potency entry in experiment [10] is “inactive”. Besides, the compound was called inactive in experiment [5] and in experiment [7].

Regarding `C=CC1=C(C(=O)O)N2C(=O)[C@@H](NC(=O)/C(=N\O)c3csc(N)n3)[C@H]2SC1` (stereo in doubt), the Potency result in experiment [1], in [2], in experiment [3], in experiment [9], in [4] and in experiment [6] was “inactive” each time. Also, the Potency entry in [10] was “inactive”. In addition, the outcome in experiment [5] and in experiment [7] was inactive.

`CCCOC(=O)c1ccc(O)cc1`: the Potency result in experiment [1], in [2], in experiment [8], in [3], in experiment [6] and in experiment [10] was “inactive” in each case. In addition, the outcome in [5] and in [7] was inactive.

In the case of `CC(C)[N+]1(C)[C@@H]2CC[C@H]1CC(OC(=O)C(CO)c1ccccc1)C2` (some centres not stated), the Potency entry in [1], in [2], in experiment [3], in experiment [9], in experiment [4] and in [6] was “inactive” in each case. Besides, the Potency entry in experiment [10] was “inactive”. In addition, the call in experiment [5] and in [7] was inactive.

For the compound `CSCCC(N)C(=O)O` (configuration not stated), the Potency entry in experiment [1], in experiment [2], in [3], in [9], in experiment [4] and in [6] was “inactive” in each case. Also, in experiment [10], the Potency result was “inactive”. For the same compound, the call in experiment [5] and in experiment [7] was inactive.

Consider `CC1(C)CCC(NC(=O)[C@@H](N)CCC(=O)O)CC1`, for which the Potency result in [1], in experiment [2], in experiment [3], in experiment [9], in [4] and in experiment [6] was “inactive” throughout. The compound was called inactive in experiment [5] and in [7].

Turning to `CCCC(=O)c1cc(O)c(O)cc1O`, the Potency in [1] was 68.6 µM (active); in [3], 30.6 µM (active); in [4], 5.45 µM (active). The Potency result in experiment [2], in experiment [8], in [6] and in experiment [10] was “inactive” throughout. Besides, in experiment [7], the outcome was inactive.

Consider `Cc1onc(-c2c(F)cccc2Cl)c1C(=O)N[C@@H]1C(=O)N2[C@@H]1SC(C)(C)[C@@H]2C(=O)O`, for which the Potency entry in experiment [1], in experiment [2], in experiment [3], in experiment [4], in experiment [6] and in [10] was “inactive” throughout. Further, the compound was called inactive in experiment [7].

`O=C(O)C[C@H](O)C[C@H](O)/C=C/c1c(C2CC2)nc2ccccc2c1-c1ccc(F)cc1`: the Potency entry in experiment [1], in experiment [2], in experiment [3], in experiment [9], in experiment [6] and in [10] was “inactive” throughout. For the same compound, the outcome in [5] and in [7] was inactive.

`FC(F)(F)C(F)(F)C(F)(F)C(F)(F)C(F)(F)F`: the Potency entry in experiment [1], in experiment [2], in experiment [8], in experiment [3], in [4] and in experiment [6] was “inactive” each time. In addition, in [10], the Potency result was “inactive”. The call in [7] was inactive.

For the compound `c1ccc(-c2ccc(C(c3ccccc3)n3ccnc3)cc2)cc1` (configuration not stated), the Potency in [1] was 29.8 µM (active). For the same compound, the Potency entry in experiment [2], in experiment [3], in experiment [9], in experiment [6] and in experiment [10] was “inactive” throughout. Moreover, the compound was classed as inactive in experiment [5] and in [7].

In the case of `O=C1c2c(O)cccc2[C@H]([C@@H]2O[C@H](CO)[C@@H](O)[C@H](O)[C@H]2O)c2cc(CO)cc(O)c21`, the Potency result in experiment [1], in experiment [2], in [3], in experiment [9], in experiment [4] and in experiment [6] was “inactive” in each case. In addition, the Potency entry in [10] is “inactive”. Besides, the outcome in [5] and in [7] was inactive.

On to `CN=C(N)NCCC[C@H](N)C(=O)O`, for which the Potency entry in experiment [1], in [2], in experiment [3], in experiment [9], in experiment [4] and in [6] was “inactive” in each case. The result in experiment [5] and in [7] was inactive.

For `C=N[C@@H](C(=O)N[C@@H]1C(=O)N2[C@@H]1SC(C)(C)[C@@H]2C(=O)O)c1ccccc1`, the Potency result in [1], in [2], in experiment [3], in experiment [9], in [4] and in experiment [6] was “inactive” in each case. For the same compound, the Potency result in [10] is “inactive”. Further, the compound was classed as inactive in experiment [5] and in experiment [7].

For the compound `CC[C@H]1OC(=O)[C@H](C)C(=O)[C@H](C)[C@@H](O[C@@H]2O[C@H](C)C[C@H](N(C)C)[C@H]2O)[C@](C)(OC)C[C@@H](C)C(=O)[C@H](C)[C@H]2N(CCCCn3cnc(-c4cccnc4)c3)C(=O)O[C@]12C`, the Potency entry in [1], in [2], in [3], in experiment [9], in experiment [4] and in experiment [6] was “inactive” throughout. In addition, the Potency entry in experiment [10] was “inactive”. Besides, the compound was classed as inactive in experiment [5] and in [7].

On to `COc1cc2c(c(OC)c1OC)-c1c(cc3c(c1OC)OCO3)C[C@@H](C)[C@](C)(O)C2`, for which the Potency entry in experiment [1], in [2], in [8], in experiment [3], in experiment [4] and in experiment [10] was “inactive” throughout. Further, the outcome in [7] was inactive.

As to `C[C@H](O)CN(C)C`, the Potency result in experiment [1], in [2], in experiment [3], in experiment [9], in experiment [4] and in experiment [6] was “inactive” in each case. In addition, the Potency entry in experiment [10] was “inactive”. Besides, the compound was called inactive in experiment [5] and in experiment [7].

With `CC(=O)OCC1=C(C(=O)O)N2C(=O)[C@@H](NC(=O)Cc3ccccc3)[C@H]2SC1`, the Potency result in experiment [1], in experiment [2], in [8], in experiment [3], in experiment [4] and in experiment [10] was “inactive” each time. In addition, the call in experiment [5] and in experiment [7] was inactive.

For the compound `CN[C@@H]1[C@@H](O[C@H]2O[C@H](CO)[C@@H](N)[C@H](O)[C@H]2O)O[C@H]2C[C@@H](N)[C@@H](O[C@H]3[C@H](O)[C@@H](O)[C@H](N)C[C@@H]3N)O[C@@H]2[C@@H]1O`, the Potency result in experiment [1], in experiment [2], in experiment [3], in experiment [9], in experiment [6] and in experiment [10] was “inactive” in each case. For the same compound, the result in [7] was inactive.

Source of the values: PubChem BioAssay (Tox21).
